# Bioassay records (PubChem)
# Vif-APOBEC3F blk: blocks the Vif interaction with APOBEC3F | Potency, µM (doses to about 46.1 µM), for inactives: at the top dose activity, negative = active | HeLa A3F-eYFP + Vif (tagged APOBEC3F with the HIV-1 protein that degrades it), YFP fluorescence increase | 390,000 compounds, 0.2% hits | AID 602313; also: potency is read from the fitted curve at half-maximal effect; % of control where 0% means no effect; nearly all actives have a fitted effect of over 65% in size
#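 Fluorescence increase (Ex 488/Em 500-530) after overnight compound treatment at 37 deg C flags inhibition of Vif-driven A3F-eYFP loss in stable HeLa A3F-eYFP/Vif cells seeded overnight beforehand.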
# S-ASM inh: human S-ASM enzyme inhibition. P17405. Potency, µM (titrated, usually from 57.5 µM), for inactives: at the top dose activity change, negative = inhibition, usual class: inhibitors. 340,000 compounds, 0.006% hits. placental ASM, HMU-PC fluorogenic substrate, 60 min; also: potency is read from the fitted curve at half-maximal effect
#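 Fluorescence read-out (Ex 386 nm, Em 447 nm) after stopping the reaction at pH 10. Enzyme: ASM from human placenta; substrate HMU-PC0, 9 uM final; 60 min, 37 °C. Compound preincubation 10 min, ambient temperature.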
# Akt phos inh: inhibitors of Akt phosphorylation; Neuro2A IGF-stimulated pAkt S473 HTRF, 20 min; stronger effect = lower value; activity change, % for hits at 50 µM; 360,000 compounds, 0.32% hits; in the data active = activity change below about -80%; inconclusive = mostly about -51% to -80%; also: % is scaled to controls: 0 for no effect and ±100 for the full control effect
#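 Neuro2A cells (4,500/well, DMEM with 0.5% FBS) were treated with compound at a single 50 µM final concentration, stimulated with 6 nM IGF for 20 min at 37 °C, and lysed. Phospho-Akt Ser473 was read by HTRF as 665/615 ratio ×10^4.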
# 12-LOX inh: inhibitors of human 12S-lipoxygenase ALOX12; purified 12hLO, xylenol orange hydroperoxide absorbance; Potency, µM (series often up to 108 µM), for the others: top-dose activity change, negative = inhibition, actives largely listed as inhibitors; P18054; 580,000 compounds, 1.1% hits; AID 1671190; also: potency is read from the fitted curve at half-maximal effect; % is scaled to controls: 0 for no effect and ±100 for the full control effect
#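 Purified human 12hLO at 150 nM in 25 mM Hepes, 0.01% Triton X-100, pH 7.0, preincubated 15 min at room temperature with compound. Reaction started with 40 uM arachidonic acid, 30 min at room temperature. Hydroperoxide measured by Fe-xylenol orange, 573/405 nm absorbance ratio.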
# TSG101-PTAP inh: blocks PTAP/TSG101 interaction to inhibit HIV-1 budding; Fluorescence polarization, FITC-PTAP peptide / Tsg101 binding; Q99816; Potency, µM (titrated, usually from 115 µM), for the others: top-dose activity change, negative = inhibition, actives largely listed as inhibitors; 340,000 tested, under 10 active; active = well fitted inhibition curve with a large enough effect in the main read-out, with a control signal flat, not every such curve was filed as active; inconclusive = small, poorly fitted or top-dose-only effect, or effect the other way, or a change in a side signal; inactive = no such curve, though single readings can be large or run the other way; also: potency is read from the fitted curve at half-maximal effect; % of control where 0% means no effect
# Target sequence (Q99816 whole entry, looked up): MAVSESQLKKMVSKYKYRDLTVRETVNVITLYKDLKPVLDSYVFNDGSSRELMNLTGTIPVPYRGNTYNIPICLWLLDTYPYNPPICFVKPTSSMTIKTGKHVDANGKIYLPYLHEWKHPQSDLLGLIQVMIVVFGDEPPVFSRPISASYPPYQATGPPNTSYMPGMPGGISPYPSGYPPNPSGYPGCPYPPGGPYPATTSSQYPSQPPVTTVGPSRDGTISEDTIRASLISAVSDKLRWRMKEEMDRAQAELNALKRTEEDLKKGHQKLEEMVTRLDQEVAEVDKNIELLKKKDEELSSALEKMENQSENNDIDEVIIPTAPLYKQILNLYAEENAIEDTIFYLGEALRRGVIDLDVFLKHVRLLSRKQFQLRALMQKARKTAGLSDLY
#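 Fluorescence polarization binding of Tsg101 binding domain (10 uM final) to FITC-labeled PTAP peptide (50 nM final) in HEPES pH 7.5 buffer with NaCl, Tween 20, EDTA, TCEP. Compounds added before peptide; binding 20 min at RT.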
# Vif-APOBEC3G blk: inhibitors of Vif-APOBEC3G interaction. Q9HC16. HeLa A3G-eYFP + Vif (tagged APOBEC3G with the HIV-1 protein that degrades it), YFP fluorescence, overnight. Potency, µM (titrated, usually from 46.1 µM), for the others: at the highest dose activity, negative = active, most hits filed as inhibitors. 410,000 compounds, 0.076% hits; also: potency is read from the fitted curve at half-maximal effect; % is scaled to controls: 0 for no effect and ±100 for the full control effect; nearly all actives have a fitted effect of over 60% in size
# Target sequence (Q9HC16 whole entry, looked up): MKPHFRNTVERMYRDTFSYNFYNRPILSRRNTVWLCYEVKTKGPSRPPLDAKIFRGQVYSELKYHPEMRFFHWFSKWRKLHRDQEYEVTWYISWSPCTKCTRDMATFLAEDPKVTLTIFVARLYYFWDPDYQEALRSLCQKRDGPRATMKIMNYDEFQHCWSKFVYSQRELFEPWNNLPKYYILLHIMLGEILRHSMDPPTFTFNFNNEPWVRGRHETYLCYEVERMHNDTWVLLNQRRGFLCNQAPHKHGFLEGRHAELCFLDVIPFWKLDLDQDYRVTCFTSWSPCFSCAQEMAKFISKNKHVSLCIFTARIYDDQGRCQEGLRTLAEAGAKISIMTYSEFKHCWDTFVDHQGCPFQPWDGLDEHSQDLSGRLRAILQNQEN
#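 Read-out is eYFP fluorescence (Ex 488/Em 500-530) from Vif-expressing HeLa A3G-eYFP cells; more signal means A3G escaped Vif-mediated degradation. Cells plated overnight, compound pinned in, incubated overnight at 37 deg C.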
# * marks the source's active call; other numbers are inactive results; i = inactive; ? = inconclusive; nt = not tested or not shown; ! = not active in a repeat. Rows were chosen to be rich in hits. Some 1.4% of all compounds tested hit in one or more screens of this group. Unless noted, calls follow the shape of the dose curve; as a rule, active = well fitted curve in the direction sought with a large enough effect; inconclusive = small, poorly fitted or top-dose-only effect, or another doubt; inactive = no such curve, though single readings can be large; an effect the other way counts as inactive or inconclusive.
SMILES,Vif-APOBEC3F blk,S-ASM inh,Akt phos inh,12-LOX inh,TSG101-PTAP inh,Vif-APOBEC3G blk
CN(C)c1ccc2nc3c(=O)[nH]c(=O)nc-3n(CC(O)C(O)C(O)CO)c2c1 (stereo not drawn),8.9µM*,-1%,i,0%,?,2%
Cc1ccc(Nc2nc3ccccc3c(=O)s2)cc1C,2%,1%,i,-14%,-1%,2%
COc1ccccc1NCCC(=O)OCC(=O)NCc1ccco1,-7%,-1%,-106%*,365%,1%,-6%
Cc1ccc2c(/C=C/c3c[nH]c4ccccc34)ccnc2c1C,nt,nt,nt,nt,nt,11µM*
CSC1=NSC2=NC(=O)/C(=C/c3coc4ccc(O)cc4c3=O)C(=N)N12,?,-8%,i,18µM*,?,?
CCNC(=S)Nc1cc(-c2ccc(Cl)cc2)[nH]n1,?,-2%,i,5.6µM*,-4%,1%
CN1/C(=C\C(=S)Nc2ccccc2)C(C)(C)c2ccccc21,?,6%,i,-17%,2%,-1%
Cc1cccc(/C=C(/C#N)c2nc3ccccc3[nH]2)c1,nt,nt,nt,0%,nt,nt
CCc1cc2c(CN3CCN(CCO)CC3)cc(=O)oc2cc1O,2%,i,-106%*,8%,-2%,1%
CC(=O)N1Cc2ccccc2CC2(CCCN(CC3CCNC3)C2)C1 (stereo not drawn),nt,nt,nt,8.9µM*,nt,nt
O=c1n(-c2ccncc2)nc2n1CCN(Cc1ccc(C(F)(F)F)cc1)C2,nt,nt,nt,6%,nt,nt
CNC(=S)N/N=C/c1cn(CCOc2ccc(OC)cc2)c2ccccc12,-10%,?,i,40µM*,-3%,-8%
CN(C)CCCn1c(-c2ccc(COc3ccc(Br)cc3)o2)n[nH]c1=S,nt,nt,nt,14µM*,nt,nt
COc1ccc(S(=O)(=O)N2CCN(c3ncccn3)CC2)cc1OC,-1%,4%,i,35µM*,1%,3%
Cc1[nH]n(C(N)=S)c(=O)c1N=Nc1ccc([N+](=O)[O-])cc1Cl,5%,3%,i,10µM*,-3%,-1%
O=C(CSc1ncccc1C(=O)O)NC12CC3CC(CC(C3)C1)C2,1%,0%,i,22µM*,0%,0%
CC(C)Sc1nc(NCc2ccco2)c2c3c(sc2n1)COC(C)(C)C3,nt,126%,-118%*,?,-3%,-5%
OCCCCCN=c1cc(-c2ccccc2)oc2ccc(Cl)cc12,1%,-1%,i,109%,-6%,1%
Cc1ccc(NC2Nc3cc(C)nn3S2)c(C)c1 (stereo not drawn),?,0%,i,40µM*,-1%,0%
C[C@@H](NS(C)(=O)=O)c1onc(-c2cccnc2)c1C(=O)O,nt,nt,nt,56µM*,nt,nt
CCOc1ccccc1NC(=O)c1cccc(CN2CCCC2=O)c1,nt,nt,nt,-4%,nt,nt
Cn1c(-c2cccc([N+](=O)[O-])c2)cnc1NCc1cccc([N+](=O)[O-])c1,-17%,-4%,i,?,-2%,12%
CC(C)CNC(=O)c1ccc(C2Nc3cc(C(F)(F)F)ccc3S(=O)(=O)N2)cc1 (stereo not drawn),nt,nt,nt,11%,nt,nt
Cc1ccc(NC(=O)c2cccc(NC(=O)/C=C/c3ccco3)c2)cc1C,-10%,-18%,i,40µM*,3%,-2%
C/C(=N\Nc1ccc(Cl)cc1)c1ccncc1,-13%,-2%,i,?,1%,0%
SMILES,Vif-APOBEC3F blk,S-ASM inh,Akt phos inh,12-LOX inh,TSG101-PTAP inh,Vif-APOBEC3G blk
COc1ccc(C2=Nc3ccccc3N(C(=O)c3ccc(C)cc3)C2C(=O)NCc2ccccc2)cc1 (stereo not drawn),nt,nt,i,3.5µM*,nt,nt
c1cc(OCc2nc(-c3cccs3)no2)cc(-n2cnnn2)c1,nt,nt,nt,-11%,nt,nt
O=C(CC1CCCCC1)N1CCC2(CC1)NC(=O)N(c1cccc(F)c1)N2,nt,nt,nt,2.8µM*,nt,nt
CC(C)c1ccc2oc(-c3ccc(N)cc3O)nc2c1,nt,nt,nt,35µM*,nt,nt
Cc1cccc(NCc2cc(C(C)(C)C)c(O)c(C(C)(C)C)c2)c1,nt,nt,nt,10µM*,nt,nt
COc1cc(-c2cc(C(=O)NCc3ccco3)c3ccccc3n2)cc(OC)c1OC,14%,-1%,i,?,0%,-11%
O=C(CSc1ccccc1C(=O)O)Nc1ccc2c(c1)OCO2,6%,3%,i,?,-6%,6%
C[C@](N)(Cc1ccc(O)c(O)c1)C(=O)O,5%,0%,i,?,0%,0%
COC(=O)[C@]1(Sc2ccc(OC)cc2)CC(=O)N[C@@H]1c1ccccc1,nt,nt,i,?,nt,nt
CC(C)(C)NC(=O)c1cc2cc(Br)ccc2oc1=O,nt,nt,nt,3%,nt,nt
COc1ccc(-c2noc(-c3cccn3CC(=O)Nc3c(C)cccc3Cl)n2)cc1F,nt,nt,nt,-20%,nt,nt
Cc1ccc(S(=O)C(c2ccccc2)c2ccccc2)cc1 (stereo not drawn),-7%,2%,i,22µM*,2%,4%
O=C(NCCN1CCC(n2c(=O)[nH]c3ccccc32)CC1)c1ccc(F)cc1,nt,nt,i,35µM*,nt,nt
COc1ccc(-n2ccn(CC(=O)Nc3c(C)cc(C)cc3C)c2=O)cc1,nt,nt,nt,3%,nt,nt
CCN1/C(=C/c2ccc3ccccc3[n+]2CCCS(=O)(=O)[O-])C=Cc2cc(C)ccc21,7%,-2%,i,45µM*,-2%,2%
CCN1CCN(C(=O)/C=C/c2ccc(C(C)C)cc2)CC1,?,-2%,i,0%,-1%,-7%
Cc1c(C)c2c(C)nn(-c3ccccc3)c2[nH]c1=O,-3%,0%,-108%*,0%,-3%,-5%
Nc1c(C(=O)Nc2ccc(C(=O)O)cc2)sc2nc3c(cc12)CCCC3,-2%,nt,nt,18µM*,nt,-1%
COc1cc(NC(=O)C2CC(c3cccc(Br)c3)=NO2)cc(OC)c1OC (stereo not drawn),-7%,-10%,i,-8%,1%,-5%
CNC(=O)c1ccc(CN(C(=O)NCC(F)(F)F)C2CC2)cc1,nt,nt,nt,16%,nt,nt
O=C1Nc2ccccc2SC1c1ccccc1 (stereo not drawn),-2%,-4%,i,0%,-6%,3%
COCCn1cnc2c1c(=O)n(CC(=O)OCCOc1ccccc1F)c(=O)n2Cc1ccccc1,nt,nt,nt,-8%,nt,nt
O=C(NCc1coc(-c2cccs2)n1)c1ccc(OC(F)(F)F)cc1,nt,nt,nt,-26%,nt,nt
O=C(Nc1ccc(-n2cccc2)cc1)C1=COC2=NC(=O)N(Cc3ccccc3)CCN12,nt,nt,nt,3%,nt,nt
O=C(NC(c1ccccc1)c1cccs1)c1ccccc1 (stereo not drawn),nt,nt,nt,-3%,nt,nt
COC(=O)c1ccc2c(c1)C(C)(C)C(/C=C/c1ccc(O)cc1)=[N+]2C,-7%,-2%,i,5.6µM*,48%,?
COc1cc(OC)c(OC)cc1/C=C1\CC(C)C/C(=C\c2cc(OC)c(OC)cc2OC)C1=O (stereo not drawn),22µM*,?,i,?,?,?
O=C(Nc1c(NCc2ccccc2)c2ccccc2oc1=O)c1ccc(Br)cc1,nt,nt,nt,53%,nt,nt
O=C1c2cccc(O)c2C(=O)c2c(O)cccc21,nt,nt,nt,34%,nt,nt
